Results on 7 molecules are retold here after PubChem BioAssay (EPA / NIEHS).

Records with an inconclusive call do not appear. The source made the active and inactive calls. How the source made its calls, unless noted: active means hit-call score of the fitted dose curve at least 0.9, where 1 is the maximum; inactive means score below 0.9.

Assay [1] can be described thus: IUF_NPC2c_oligodendrocyte_migration_120hr: Leibniz Research Institute for Environmental Medicine (IUF) 120-hour Neural Progenitor Cell Migration Assay for Oligodendrocyte Migration (NPC2c) (AID 2284297).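 Further: O4-positive oligodendrocyte migration distance divided by radial glia migration distance.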 Put shortly:
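hNPC spheres (GW 16-19 cortex), PDL/laminin, DMEM/F12 3:1 + 1% N2, 37C. Dosing day 0–5, half feed day 3, DMSO ≤0.1%. Fixed 120 h; O4 ICC + Hoechst, HCI. Readout: mean oligodendrocyte distance from sphere edge / radial glia distance.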

Assay [2] is described as follows: IUF_NPC2a_radial_glia_migration_72hr: Leibniz Research Institute for Environmental Medicine (IUF) 72-hour Neural Progenitor Cell Migration Assay for Radial Glia Migration (NPC2a) (AID 2284299). Put shortly: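 Spheres of human primary neural progenitors migrate on poly-D-lysine/laminin under compound exposure at 37C, 5% CO2. The 72 h radial glia migration distance comes from brightfield images, measured manually.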

The nature of assay [3]: IUF_NPC2b_neuronal_migration_120hr: Leibniz Research Institute for Environmental Medicine (IUF) 120-hour Neural Progenitor Cell Migration Assay for Neuron Migration (NPC2b) (AID 2284300). Summed up: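 hNPC spheres, PDL/laminin, DMEM:F12 3:1 + 1% N2, 37C/5% CO2; 7 concentrations + solvent control (DMSO ≤0.1%), 5 d exposure, half-feed day 3. Fix 120 h, TUBB3 ICC, HCI: mean neuron migration distance ÷ glia distance.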

Assay [4] can be described thus: IUF_NPC3_neuronal_differentiation_120hr: Leibniz Research Institute for Environmental Medicine (IUF) 120-hour Neuronal Differentiation Assay (NPC3) (AID 2284301). Put shortly: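 hNPC spheres, PDL/laminin, DMEM/F12 3:1 + 1% N2, 37C, 5% CO2; 7 concentrations + solvent control, 5 d exposure, half-change day 3. Fix 120 h; TUBB3/Hoechst ICC, CNN neuron calling; % neurons vs nuclei, DMSO-normalized.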

Assay [5] is described as follows: IUF_NPC4_neurite_length_120hr: Leibniz Research Institute for Environmental Medicine (IUF) 120-hour Neuronal Morphology Assay for Neurite Length (NPC4) (AID 2284302). Summed up: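 hNPC spheres (0.3 mm, fetal brain GW 16-19) on PDL/laminin, DMEM:F12 3:1 + 1% N2, 37C 5% CO2; 7 concs + solvent control, day 0-5, half medium change d3; fix 120 h, TUBB3 ICC, mean neurite length um vs DMSO.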

Assay [6] can be described thus: IUF_NPC5_oligodendrocyte_differentiation_120hr: Leibniz Research Institute for Environmental Medicine (IUF) 120-hour Oligodendrocyte Differentiation Assay (NPC5) (AID 2284304; active means hit-call score of the fitted dose curve at least 0.9, where 1 is the maximum;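 further: primary human fetal neural progenitor spheres plated to migrate and differentiate; share of O4-positive cells among Hoechst nuclei found by CNN image analysis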). Put shortly:
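hNPC spheres, fetal cortex GW 16-19; PDL/laminin, DMEM:F12 3:1 + 1% N2, 37C/5% CO2; 7 concentrations + solvent control, 5 d exposure, half-change day 3. Readout: %O4+ of Hoechst+ nuclei in migration area, CNN classification; DMSO baseline.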

A short description of assay [7]: IUF_NPC4_neurite_area_120hr: Leibniz Research Institute for Environmental Medicine (IUF) 120-hour Neuronal Morphology Assay for Neurite Area (NPC4) (AID 2284305; active means hit-call score of the fitted dose curve at least 0.9, where 1 is the maximum). Put shortly: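 hNPC spheres on PDL/laminin, N2 medium, 37C/5% CO2; dosed day 0, half-medium refresh day 3; fixed 120 h; TUBB3/Hoechst ICC, high-content imaging; neurite area = mean pixels per neuron (nuclei excluded); DMSO baseline, max 0.1%.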

Assay [8] is described as follows: IUF_NPC2-5_cytotoxicity_72hr: Cytotoxicity Assessment at 72 hours in the Leibniz Research Institute for Environmental Medicine (IUF) Neural Progenitor Cell Migration and Differentiation Assay for Cytotoxicity (NPC2-5) (AID 2284306; active means hit-call score of the fitted dose curve at least 0.9, where 1 is the maximum;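 further: LDH release into supernatant measured by resorufin fluorescence marking membrane damage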). Summed up:
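hNPC spheres (0.3 mm), PDL/laminin, DMEM/F12 3:1 + 1% N2; cpd from d0, 7 concs + SC, DMSO max 0.1%; half-medium refresh d3. Readout: supernatant LDH via resorufin fluorescence (RFU), 72 h; gain-of-signal fit.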

The nature of assay [9]: IUF_NPC2-5_cytotoxicity_120hr: Cytotoxicity Assessment at 120 hours in the Leibniz Research Institute for Environmental Medicine (IUF) Neural Progenitor Cell Migration and Differentiation Assay (NPC2-5) (AID 2284307; active means hit-call score of the fitted dose curve at least 0.9, where 1 is the maximum;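 on AC50: LDH released into supernatant as membrane damage marker via resorufin fluorescence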). Summed up:
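hNPC spheres on PDL/laminin, N2 medium, 37C; 7 concs + solvent control, DMSO ≤0.1%; 5-day exposure, half medium changed day 3. LDH in supernatant at 120 h, resazurin→resorufin fluorescence, gain-of-signal.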

A short description of assay [10]: IUF_NPC2-5_cell_number_120hr: Cell Number Assessment at 120 hours in the Leibniz Research Institute for Environmental Medicine (IUF) Neural Progenitor Cell Migration and Differentiation Assay (NPC2-5) (AID 2284308).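 Further: count of Hoechst-stained nuclei in migration zone around plated human neural progenitor spheres.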 Put shortly:
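Hoechst-stained nuclei within the migration area were counted by automated high content imaging after 120 h. Single hNPC spheres differentiated on poly-D-lysine/laminin in DMEM/F12 (3:1) with 1% N2, compound present throughout, DMSO ≤0.1%.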

Read-out in assay [11]: Actin alpha 1 (ACTA1), ACTA1 (gene 58)
The assay is described as follows: BSK_MyoF_ACTA1: BioMAP Diversity Plus: MyoF Assay for Actin alpha 1 (ACTA1) Biomarker Activity (AID 2284244). The following applies: primary human lung fibroblasts. Put shortly:
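MyoF fibroblast system (human lung); a-SMA quantified via ELISA at 24 h; DMSO-normalised, gain-of-signal endpoint.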

Read-out in assay [12]: Interleukin 2 (IL2), IL2 (gene 3558)
The assay is described as follows: BSK_BT_xIL2: BioMAP Diversity Plus: BT Assay for Interleukin 2 (IL2) Biomarker Activity (AID 2284245). To be noted: primary human B cells with PBMC. Put shortly: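 Co-cultures of primary human B cells and PBMC are treated with chemical and sampled at 24 h. IL-2 secretion is quantified by Luminex xMAP, with DMSO-treated wells as baseline.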

Read-out in assay [13]: Basic fibroblast growth factor (bFGF), FGF2 (gene 2247)
The assay is described as follows: BSK_MyoF_bFGF: BioMAP Diversity Plus: MyoF Assay for Basic fibroblast growth factor (bFGF) Biomarker Activity (AID 2284246). To be noted: primary human lung fibroblasts. Put shortly:
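Fibroblasts from human lung, 24 h dosing. bFGF by ELISA; gain of signal over DMSO.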

Read-out in assay [14]: Collagen IV, COL4A1 (gene 1282)
The assay is described as follows: BSK_MyoF_CollagenIV: BioMAP Diversity Plus: MyoF Assay for Collagen IV Biomarker Activity (AID 2284247). To be noted: primary human lung fibroblasts. Summed up:
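Lung fibroblasts (human primary) treated with chemicals were assayed after 24 h for Collagen IV using an ELISA, with DMSO serving as negative control and baseline for a positive-direction fit.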

Read-out in assay [15]: Plasminogen activator inhibitor-1 (PAI1), SERPINE1 (gene 5054)
The assay is described as follows: BSK_MyoF_PAI1: BioMAP Diversity Plus: MyoF Assay for Plasminogen activator inhibitor-1 (PAI1) Biomarker Activity (AID 2284256).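 Further: PAI-1 protein level measured by ELISA in fibroblast cultures; PAI-1 read 24 h after compound addition.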 To be noted: primary human lung fibroblasts. Summed up:
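MyoF lung fibroblasts, human primary; compound 24 h; PAI-1 ELISA; positive-direction fit vs DMSO baseline; parallel SRB total-protein staining for cytotoxicity.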

Read-out in assay [16]: Interleukin-8 (IL8), CXCL8 (gene 3576)
The assay is described as follows: BSK_MyoF_IL8: BioMAP Diversity Plus: MyoF Assay for Interleukin-8 (IL8) Biomarker Activity (AID 2284261). To be noted: primary human lung fibroblasts. Summed up:
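Lung fibroblasts (human primary) → chemical exposure → 24 h → IL-8 measured by ELISA. Signal increase scored versus DMSO control.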

Read-out in the next assay: Decorin, DCN (gene 1634)
The assay is described as follows: BSK_MyoF_Decorin: BioMAP Diversity Plus: MyoF Assay for Decorin Biomarker Activity (AID 2284265). The following applies: primary human lung fibroblasts. Put shortly: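 ELISA readout of decorin, 24 h post-dosing; primary human lung fibroblast (MyoF) culture; gain-of-signal fit vs DMSO baseline.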

Assay [17] is described as follows: BSK_MyoF_SRB: Viability Assessment in the BioMAP Diversity Plus: MyoF Assay (AID 2284267).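 Further: total protein by SRB absorbance in parallel cultures as cytotoxicity measure; cells assessed 24 h after compound addition.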 The following applies: primary human lung fibroblasts. Summed up: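 In this viability endpoint, fibroblasts from human lung are treated for 24 h, TCA-fixed, SRB-stained (0.1%) and read at 560 nm. Gain of signal relative to DMSO defines activity.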
Read-out in assay [18]: Matrix Metallopeptidase 1 (MMP1), MMP1 (gene 4312)
The assay is described as follows: BSK_MyoF_MMP1: BioMAP Diversity Plus: MyoF Assay for Matrix Metallopeptidase 1 (MMP1) Biomarker Activity (AID 2284268). To be noted: primary human lung fibroblasts. Put shortly: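 Cells: human lung fibroblasts. Exposure: 24 h chemical dosing. Detection: ELISA for MMP1. Analysis: upward fitting against DMSO negative control.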

Read-out in assay [19]: TIMP metallopeptidase inhibitor 1 (TIMP1), TIMP1 (gene 7076)
The assay is described as follows: BSK_MyoF_TIMP1: BioMAP Diversity Plus: MyoF Assay for TIMP metallopeptidase inhibitor 1 (TIMP1) Biomarker Activity (AID 2284269). The following applies: primary human lung fibroblasts. Put shortly:
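Fibroblasts from human lung are dosed with chemical, cultured 24 h, and assayed for TIMP-1 by ELISA. Increases over the DMSO baseline are scored, with SRB total-protein staining run in parallel for cytotoxicity.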

Usually AC50 stands for the midpoint of the concentration-response curve, whichever way the signal moves. In the case of `CCOc1cc(Oc2ccc(C(F)(F)F)cc2Cl)ccc1[N+](=O)[O-]`, the outcome in [1], in [2], in assay [3], in assay [4], in assay [5] and in assay [7] was inactive. Also, the molecule was classed as inactive in assay [8], in assay [9] and in assay [10]. The AC50 in [6] is 5.26 µM (active).
As to `C=CC1(C)OC(=O)N(c2cc(Cl)cc(Cl)c2)C1=O` (centres undefined), the molecule was called inactive in assay [1], in assay [2], in assay [3], in assay [4], in assay [5] and in [6]. Also, the result in assay [8], in assay [9] and in [10] was inactive.
Take `CNC(=O)ON=CC(C)(C)SC`: the result in assay [1], in assay [2], in assay [3], in assay [4], in [5] and in assay [6] was inactive. In addition, the molecule was classed as inactive in [7], in assay [8], in [9] and in assay [10].
In the case of `COc1cnc(OC)n2nc(NS(=O)(=O)c3c(OCC(F)F)cccc3C(F)(F)F)nc12`, the outcome in assay [11] is “inactive”; in [12], “inactive”; in assay [13], “inactive”; in [15], “inactive”; in [16], “inactive”; with Decorin, DCN (gene 1634) it was “inactive”. In addition, the outcome in [17], in [18] and in assay [19] was inactive. Besides, the AC50 in [14] is 0.024 µM (active).
For the molecule `Cc1ccc(-c2c(Cl)nc(C#N)n2S(=O)(=O)N(C)C)cc1`, the concentration at half-maximal activity (AC50) in assay [1] was 23.9 µM (active); in [2], 25.9 µM (active); in assay [3], 30.8 µM (active); in [4] it was 31.3 µM (active); in [5], 12.5 µM (active); in assay [6], 33.9 µM (active). Further, the AC50 in [7] is 26.1 µM (active); in assay [9], 33 µM (active); in assay [10], 13.2 µM (active). Besides, in assay [8], the result was inactive.
For the molecule `N#Cc1nn(-c2c(Cl)cc(C(F)(F)F)cc2Cl)c(N)c1S(=O)C(F)(F)F` (centres undefined), the molecule was classed as inactive in assay [1], in assay [2], in assay [3], in assay [4], in assay [8] and in assay [9]. The AC50 in assay [5] was 13.5 µM (active); in assay [6], 1.99 µM (active); in assay [7], 14.3 µM (active); in [10], 14.2 µM (active).
Regarding `CN(C)C(=S)SSC(=S)N(C)C`, the AC50 was 28.1 µM (active) in [1]; 11.4 µM (active) in assay [2]; 58.7 µM (active) in assay [3]; 13.5 µM (active) in assay [4]; 17.7 µM (active) in assay [5]; 26 µM (active) in assay [6]. Besides, the AC50 in assay [7] was 27.5 µM (active); in assay [8], 26.4 µM (active); in [9], 13 µM (active); in assay [10], 26.1 µM (active).
